Data from the supplement of paper PMC10849652.
Targets with a hit are over-represented here; the source holds about 7,900 in all. About 0.6% of all pairs of compound and target were hits.

Columns and labels:
Assay in all cases: log2 fold change, soluble protein after heating vs DMSO (PISA); higher = thermal stabilisation; K562 cells, 10 uM, 30 min; active = over 0.2 and 3.5 SD of the protein, either way, in both replicates (recomputed)
[1] = compound: COC1=CC=C(C=C1)CN2C=CC3=C2C=C(C=C3)C(=O)NO
How it was run: (§1)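 K562 cells at 2×10^6 cells/mL were treated with 10 μM compound for 30 min. Aliquots were heated for 3 min across 48°C-58°C, pooled, and extracted in PBS with 0.5% NP-40 at 4°C; soluble protein was the supernatant after 21,000xg for 90 min. Soluble protein was quantified by TMTpro 16plex LC-MS/MS with channel sums equalised, and reported as log2 fold change in thermal stability against DMSO controls, with values from duplicates.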

[2] = compound: CON(C)C(=O)N1N=C(c2cc(F)ccc2F)S[C@@]1(CCCN)c1ccccc1 [filanesib]
How it was run: as §1

[3] = compound: CO[C@H]1C[C@@H]2CC[C@@H](C)[C@@](O)(O2)C(=O)C(=O)N2CCCC[C@H]2C(=O)O[C@H]([C@H](C)C[C@@H]2CC[C@H](n3cnnn3)[C@H](OC)C2)CC(=O)[C@H](C)/C=C(\C)[C@@H](O)[C@@H](OC)C(=O)[C@H](C)C[C@H](C)/C=C/C=C/C=C/1C [zotarolimus]
How it was run: as §1

[4] = compound: COc1cc(C(=O)O)ccc1NC(=O)[C@@H]1N[C@@H](CC(C)(C)C)[C@](C#N)(c2ccc(Cl)cc2F)[C@H]1c1cccc(Cl)c1F [idasanutlin]
How it was run: as §1

[5] = compound: COc1cc(Nc2ncc3c(n2)-c2ccc(Cl)cc2C(c2c(F)cccc2OC)=NC3)ccc1C(=O)O [alisertib]
How it was run: as §1

[6] = compound: COc1cc2nc(-c3cc(F)ccc3O)nc(N[C@@H]3CNC[C@H]3C(C)(C)O)c2cc1OC
How it was run: as §1

[7] = compound: COc1cc2ncnc(Nc3ccc(F)c(Cl)c3)c2cc1OCCCN1CCOCC1 [gefitinib]
How it was run: as §1

[8] = compound: COc1cccc2cc(-c3nc([C@H]4CC[C@H](C(=O)O)CC4)n4ncnc(N)c34)[nH]c12
How it was run: as §1

[9] = compound: CS(=O)(=O)CCNCc1ccc(-c2ccc3ncnc(Nc4ccc(OCc5cccc(F)c5)c(Cl)c4)c3c2)o1 [lapatinib]
How it was run: as §1

[10] = compound: CS(=O)(=O)N1CCN(Cc2cc3nc(-c4cccc5[nH]ncc45)nc(N4CCOCC4)c3s2)CC1 [pictilisib]
How it was run: as §1

[11] = compound: CS(=O)(=O)c1ccc(-c2cnc(N)c(C(=O)Nc3ccccc3)n2)cc1
How it was run: as §1

[12] = compound: C[C@@H](Oc1cc(-c2cnn(C3CCNCC3)c2)cnc1N)c1c(Cl)ccc(F)c1Cl [crizotinib]
How it was run: as §1

[13] = compound: C[C@@H]1COCCN1C2=NC(=NC(=C2)C3(CC3)S(=O)(=O)C)C4=C5C=CNC5=CC=C4
How it was run: as §1

[14] = compound: C[C@H](C1=CC=C(C=C1)C(=O)NC2=C3C=CNC3=NC=C2)N
How it was run: as §1

[15] = compound: C[C@H](Nc1ncnc2nc[nH]c12)c1cc2cccc(Cl)c2c(=O)n1-c1ccccc1 [duvelisib]
How it was run: as §1

[16] = compound: Cc1cc(Nc2cc(CN3CCOCC3)c3nc(C)c(Cc4ccc(Cl)cc4F)n3n2)n[nH]1 [gandotinib]
How it was run: as §1

[17] = compound: Cc1cc(Nc2cc(N3CCN(C)CC3)nc(Sc3ccc(NC(=O)C4CC4)cc3)n2)n[nH]1 [tozasertib]
How it was run: as §1

[18] = compound: Cc1cc(SCc2sc(-c3ccc(C(F)(F)F)cc3)nc2C)ccc1OCC(=O)O
How it was run: as §1

[19] = compound: Cc1ccc(-n2nc(C(C)(C)C)cc2NC(=O)Nc2ccc(OCCN3CCOCC3)c3ccccc23)cc1 [doramapimod]
How it was run: as §1

[20] = compound: Cc1ccc(C(=O)N(CCCN)[C@@H](c2nc3cc(Cl)ccc3c(=O)n2Cc2ccccc2)C(C)C)cc1 [ispinesib]
How it was run: as §1

Measured: log2 fold change

RBM12 (UniProt Q9NTZ6)
UniProt Q9NTZ6, sequence (Q9NTZ6 whole entry, looked up): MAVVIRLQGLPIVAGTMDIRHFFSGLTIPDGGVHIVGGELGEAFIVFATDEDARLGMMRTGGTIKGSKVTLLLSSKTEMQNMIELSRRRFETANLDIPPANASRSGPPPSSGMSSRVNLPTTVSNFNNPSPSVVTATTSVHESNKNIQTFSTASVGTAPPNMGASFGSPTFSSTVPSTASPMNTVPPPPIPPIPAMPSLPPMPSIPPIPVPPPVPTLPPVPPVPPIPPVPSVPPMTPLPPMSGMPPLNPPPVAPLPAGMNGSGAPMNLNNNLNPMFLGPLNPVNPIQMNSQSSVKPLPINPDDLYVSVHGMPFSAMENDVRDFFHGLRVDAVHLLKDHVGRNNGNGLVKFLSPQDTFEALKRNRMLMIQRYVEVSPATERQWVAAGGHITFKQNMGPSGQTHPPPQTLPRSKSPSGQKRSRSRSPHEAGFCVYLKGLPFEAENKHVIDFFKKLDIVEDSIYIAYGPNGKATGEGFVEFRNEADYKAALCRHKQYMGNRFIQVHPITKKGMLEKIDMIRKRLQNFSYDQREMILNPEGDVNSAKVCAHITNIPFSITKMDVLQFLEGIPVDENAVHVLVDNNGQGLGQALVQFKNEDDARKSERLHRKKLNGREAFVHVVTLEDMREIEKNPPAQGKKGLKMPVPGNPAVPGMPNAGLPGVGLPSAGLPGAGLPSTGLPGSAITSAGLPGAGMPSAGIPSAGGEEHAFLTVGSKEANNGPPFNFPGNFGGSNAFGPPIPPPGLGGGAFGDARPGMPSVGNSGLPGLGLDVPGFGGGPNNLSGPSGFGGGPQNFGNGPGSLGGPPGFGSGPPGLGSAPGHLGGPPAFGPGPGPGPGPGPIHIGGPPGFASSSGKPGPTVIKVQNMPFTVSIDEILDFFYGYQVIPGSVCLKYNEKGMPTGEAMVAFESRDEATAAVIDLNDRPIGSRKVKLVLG
inactive: [1] 0.112 | [2] -0.033 | [3] 0.021 | [4] -0.039 | [5] 0.023 | [6] -0.014 | [7] 0.032 | [8] 0.023 | [9] -0.012 | [10] -0.019 | [11] 0.079 | [12] 0.005 | [13] 0.16 | [14] -0.109 | [15] 0.011 | [16] -0.132 | [17] 0.04 | [18] 0.1 | [19] -0.076 | [20] 0.008

SCAF8 isoform 2 (UniProt Q9UPN6)
inactive: [1] 0.026 | [2] 0.002 | [3] 0.022 | [4] -0.003 | [5] -0.027 | [6] 0.048 | [7] 0.058 | [8] 0.015 | [9] -0.007 | [10] -0.055 | [11] 0.085 | [12] -0.011 | [13] 0.1 | [14] -0.018 | [15] 0.053 | [16] -0.098 | [17] -0.039 | [18] 0.065 | [19] 0.003 | [20] -0.181

RSF1 (UniProt Q96T23)
inactive: [1] 0.267 | [2] -0.078 | [3] 0.023 | [4] -0.147 | [5] -0.067 | [6] -0.018 | [7] 0.037 | [8] -0.17 | [9] 0.004 | [10] 0.114 | [11] 0.056 | [12] -0.054 | [13] -0.002 | [14] -0.058 | [15] 0.108 | [16] -0.104 | [17] 0.228 | [18] 0.194 | [19] 0.043 | [20] 0.087

RETREG3 (UniProt Q86VR2)
UniProt Q86VR2, sequence (Q86VR2 whole entry, looked up): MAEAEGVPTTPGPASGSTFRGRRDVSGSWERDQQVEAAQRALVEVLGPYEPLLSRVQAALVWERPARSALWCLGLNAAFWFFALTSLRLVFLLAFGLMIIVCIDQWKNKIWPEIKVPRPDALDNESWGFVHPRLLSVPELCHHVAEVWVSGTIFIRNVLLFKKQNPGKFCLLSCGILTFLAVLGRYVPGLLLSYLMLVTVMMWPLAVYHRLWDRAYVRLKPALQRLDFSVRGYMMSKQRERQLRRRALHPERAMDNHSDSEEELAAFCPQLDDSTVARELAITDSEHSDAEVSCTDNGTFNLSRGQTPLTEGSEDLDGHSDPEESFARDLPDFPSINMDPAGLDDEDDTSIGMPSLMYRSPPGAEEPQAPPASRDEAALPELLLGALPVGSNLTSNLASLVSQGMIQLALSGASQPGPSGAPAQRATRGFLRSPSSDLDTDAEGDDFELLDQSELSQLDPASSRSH
active: [20] -0.459
inactive: [1] -0.038 | [2] -0.136 | [3] -0.053 | [4] -0.008 | [5] 0.029 | [6] -0.141 | [7] 0.035 | [8] 0.106 | [9] 0.037 | [10] 0.102 | [11] 0.016 | [12] -0.076 | [13] 0.081 | [14] 0.024 | [15] 0.005 | [16] 0.007 | [17] 0.006 | [18] 0.033 | [19] -0.052

RSRC1 (UniProt Q96IZ7)
UniProt Q96IZ7, sequence (Q96IZ7 whole entry, looked up): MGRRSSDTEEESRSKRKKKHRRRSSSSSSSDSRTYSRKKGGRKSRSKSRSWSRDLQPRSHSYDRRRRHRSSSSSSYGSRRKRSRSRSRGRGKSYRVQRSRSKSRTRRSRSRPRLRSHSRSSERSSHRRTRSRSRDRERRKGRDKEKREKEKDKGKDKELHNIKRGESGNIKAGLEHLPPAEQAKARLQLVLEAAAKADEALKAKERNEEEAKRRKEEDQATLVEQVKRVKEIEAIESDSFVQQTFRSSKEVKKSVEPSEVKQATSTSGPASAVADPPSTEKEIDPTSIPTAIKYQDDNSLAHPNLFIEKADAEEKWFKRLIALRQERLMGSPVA
active: [14] -0.386
inactive: [1] 0.136 | [2] -0.003 | [3] 0.033 | [4] -0.004 | [5] -0.084 | [6] -0.024 | [7] 0.024 | [8] 0.001 | [9] 0.041 | [10] 0.101 | [11] 0.007 | [12] -0.059 | [13] 0.027 | [15] 0.086 | [16] 0.176 | [17] -0.079 | [18] -0.034 | [19] 0.051 | [20] 0.037

SDHC (UniProt Q99643)
UniProt Q99643, sequence (Q99643 whole entry, looked up): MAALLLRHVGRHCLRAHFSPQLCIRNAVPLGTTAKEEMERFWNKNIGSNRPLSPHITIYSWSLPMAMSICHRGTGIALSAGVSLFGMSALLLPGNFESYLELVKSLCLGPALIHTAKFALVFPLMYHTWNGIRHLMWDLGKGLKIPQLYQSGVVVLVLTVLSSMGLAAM
inactive: [1] 0.088 | [2] 0.088 | [3] 0.094 | [4] -0.238 | [5] 0.023 | [6] -0.107 | [7] 0.042 | [8] 0.04 | [9] -0.081 | [10] -0.006 | [11] -0.304 | [12] 0.08 | [14] -0.045 | [15] 0.155 | [16] -0.023 | [17] 0.042 | [18] -0.111 | [19] -0.086 | [20] 0.047
active: [13] 0.457

RRP9 (UniProt O43818)
UniProt O43818, sequence (O43818 whole entry, looked up): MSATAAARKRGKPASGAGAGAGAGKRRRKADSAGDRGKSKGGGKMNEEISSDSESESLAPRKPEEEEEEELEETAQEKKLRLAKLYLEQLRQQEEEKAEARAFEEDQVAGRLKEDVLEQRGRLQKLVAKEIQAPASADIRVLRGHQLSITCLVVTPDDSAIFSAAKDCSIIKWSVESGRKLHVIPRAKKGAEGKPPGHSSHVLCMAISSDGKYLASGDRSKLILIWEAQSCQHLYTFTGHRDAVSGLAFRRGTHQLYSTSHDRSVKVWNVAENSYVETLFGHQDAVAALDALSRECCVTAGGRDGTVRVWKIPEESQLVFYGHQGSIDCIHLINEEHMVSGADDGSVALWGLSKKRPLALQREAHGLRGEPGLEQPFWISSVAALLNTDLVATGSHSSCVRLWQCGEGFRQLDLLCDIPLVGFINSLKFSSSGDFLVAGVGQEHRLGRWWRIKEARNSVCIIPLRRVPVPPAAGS
inactive: [1] -0.011 | [2] 0.143 | [3] -0.059 | [4] 0.171 | [5] -0.14 | [6] -0.061 | [7] 0.027 | [8] 0.047 | [9] 0.037 | [10] -0.04 | [11] -0.05 | [12] 0.084 | [13] -0.2 | [14] 0.031 | [15] -0.029 | [16] 0.056 | [17] 0.121 | [18] -0.054 | [19] 0.063 | [20] 0.12

RRAGC (UniProt Q9HB90)
UniProt Q9HB90, sequence (Q9HB90 whole entry, looked up): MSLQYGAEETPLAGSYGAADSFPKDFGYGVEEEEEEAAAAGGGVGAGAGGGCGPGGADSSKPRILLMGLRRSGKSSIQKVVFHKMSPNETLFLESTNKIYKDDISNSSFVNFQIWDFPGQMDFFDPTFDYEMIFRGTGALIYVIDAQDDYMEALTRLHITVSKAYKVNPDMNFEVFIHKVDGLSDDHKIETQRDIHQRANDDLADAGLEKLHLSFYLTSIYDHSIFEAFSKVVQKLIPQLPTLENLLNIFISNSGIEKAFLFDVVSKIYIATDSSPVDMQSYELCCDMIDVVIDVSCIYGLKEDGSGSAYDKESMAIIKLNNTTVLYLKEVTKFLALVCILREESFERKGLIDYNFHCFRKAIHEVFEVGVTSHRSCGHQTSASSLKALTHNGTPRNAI
inactive: [1] -0.028 | [2] -0.095 | [3] -0.009 | [4] -0.065 | [5] -0.003 | [6] 0.011 | [7] -0.01 | [8] 0.057 | [9] -0.01 | [10] 0.066 | [11] 0.016 | [12] -0.262 | [13] 0.008 | [14] -0.027 | [15] 0.053 | [16] 0 | [17] -0.061 | [18] -0.039 | [19] 0.019 | [20] -0.153

RNF14 (UniProt Q9UBS8)
inactive: [1] 0.034 | [2] -0.093 | [3] 0.018 | [4] 0.043 | [5] -0.035 | [6] -0.038 | [7] 0.003 | [8] -0.048 | [9] 0.006 | [10] 0.045 | [11] 0.034 | [12] 0.014 | [13] 0.081 | [14] -0.053 | [15] 0.031 | [16] 0.001 | [17] 0.058 | [18] 0.041 | [19] -0.025 | [20] -0.032

RAB8B (UniProt Q92930)
UniProt Q92930, sequence (Q92930 whole entry, looked up): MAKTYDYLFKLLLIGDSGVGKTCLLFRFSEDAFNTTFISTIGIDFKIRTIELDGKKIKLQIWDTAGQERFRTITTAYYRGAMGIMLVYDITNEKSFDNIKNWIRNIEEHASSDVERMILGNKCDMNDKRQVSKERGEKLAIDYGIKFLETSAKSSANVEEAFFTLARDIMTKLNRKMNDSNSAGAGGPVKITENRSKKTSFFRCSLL
inactive: [1] 0.258 | [2] -0.076 | [3] 0.045 | [4] -0.017 | [5] -0.035 | [6] -0.064 | [7] 0.021 | [8] -0.076 | [9] 0.023 | [10] -0.096 | [11] -0.212 | [12] 0 | [13] -0.046 | [14] -0.345 | [15] -0.028 | [16] -0.086 | [17] -0.076 | [18] 0.005 | [19] 0.034 | [20] 0.01

RPS18 (UniProt P62269)
inactive: [1] -0.157 | [2] 0.118 | [3] 0.012 | [4] 0.046 | [5] -0.015 | [6] -0.021 | [7] -0.013 | [8] -0.109 | [9] 0.065 | [10] -0.107 | [11] -0.022 | [12] 0.033 | [13] -0.244 | [14] 0.222 | [15] -0.076 | [16] 0.129 | [17] 0.016 | [18] -0.002 | [19] 0.105 | [20] -0.074

ROR2 (UniProt Q01974)
UniProt Q01974, sequence (Q01974 whole entry, looked up): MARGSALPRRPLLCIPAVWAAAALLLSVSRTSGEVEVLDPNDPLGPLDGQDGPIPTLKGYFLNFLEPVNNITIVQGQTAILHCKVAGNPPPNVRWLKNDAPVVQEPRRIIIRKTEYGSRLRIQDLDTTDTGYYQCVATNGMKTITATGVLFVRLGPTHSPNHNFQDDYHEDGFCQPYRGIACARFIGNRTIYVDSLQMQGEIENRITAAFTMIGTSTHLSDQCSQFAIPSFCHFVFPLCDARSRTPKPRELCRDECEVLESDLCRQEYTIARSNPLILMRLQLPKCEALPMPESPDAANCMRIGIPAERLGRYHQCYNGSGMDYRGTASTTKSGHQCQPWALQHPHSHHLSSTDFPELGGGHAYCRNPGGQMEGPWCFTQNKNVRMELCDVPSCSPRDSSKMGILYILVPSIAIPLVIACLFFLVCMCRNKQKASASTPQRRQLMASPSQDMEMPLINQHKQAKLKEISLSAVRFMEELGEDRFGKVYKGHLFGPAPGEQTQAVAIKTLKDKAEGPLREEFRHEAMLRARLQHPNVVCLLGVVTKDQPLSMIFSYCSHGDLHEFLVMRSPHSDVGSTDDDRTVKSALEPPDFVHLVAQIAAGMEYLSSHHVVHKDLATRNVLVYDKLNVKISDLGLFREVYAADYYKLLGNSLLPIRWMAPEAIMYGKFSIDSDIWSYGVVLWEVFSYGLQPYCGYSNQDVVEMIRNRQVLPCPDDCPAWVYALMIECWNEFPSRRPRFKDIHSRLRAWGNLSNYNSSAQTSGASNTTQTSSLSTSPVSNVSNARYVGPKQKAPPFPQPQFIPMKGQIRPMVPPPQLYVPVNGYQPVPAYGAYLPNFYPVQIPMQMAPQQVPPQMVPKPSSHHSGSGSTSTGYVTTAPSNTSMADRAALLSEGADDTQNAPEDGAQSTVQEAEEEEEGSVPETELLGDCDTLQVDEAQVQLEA
inactive: [1] -0.172 | [2] -0.017 | [3] 0.082 | [4] 0 | [5] -0.013 | [6] 0.022 | [7] 0.009 | [8] 0.012 | [9] 0.021 | [10] -0.079 | [11] 0.028 | [12] 0.007 | [13] 0.081 | [14] -0.031 | [15] 0.049 | [16] -0.007 | [17] -0.025 | [18] 0.097 | [19] -0.04 | [20] 0.083

SH2D1B (UniProt O14796)
UniProt O14796, sequence (O14796 whole entry, looked up): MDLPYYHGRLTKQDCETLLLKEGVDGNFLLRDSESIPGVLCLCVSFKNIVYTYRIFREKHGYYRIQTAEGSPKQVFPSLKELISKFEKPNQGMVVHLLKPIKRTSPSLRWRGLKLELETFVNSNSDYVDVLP
inactive: [1] 0.129 | [2] 0.086 | [3] -0.037 | [4] 0.117 | [5] -0.075 | [6] 0.072 | [7] -0.078 | [8] 0.236 | [9] 0.053 | [10] -0.004 | [11] -0.031 | [13] 0.075 | [14] -0.201 | [15] 0.102 | [16] -0.692 | [17] -0.479 | [18] -0.08 | [19] -0.072 | [20] 0.06
active: [12] -0.765

SLC18B1 (UniProt Q6NT16)
UniProt Q6NT16, sequence (Q6NT16 whole entry, looked up): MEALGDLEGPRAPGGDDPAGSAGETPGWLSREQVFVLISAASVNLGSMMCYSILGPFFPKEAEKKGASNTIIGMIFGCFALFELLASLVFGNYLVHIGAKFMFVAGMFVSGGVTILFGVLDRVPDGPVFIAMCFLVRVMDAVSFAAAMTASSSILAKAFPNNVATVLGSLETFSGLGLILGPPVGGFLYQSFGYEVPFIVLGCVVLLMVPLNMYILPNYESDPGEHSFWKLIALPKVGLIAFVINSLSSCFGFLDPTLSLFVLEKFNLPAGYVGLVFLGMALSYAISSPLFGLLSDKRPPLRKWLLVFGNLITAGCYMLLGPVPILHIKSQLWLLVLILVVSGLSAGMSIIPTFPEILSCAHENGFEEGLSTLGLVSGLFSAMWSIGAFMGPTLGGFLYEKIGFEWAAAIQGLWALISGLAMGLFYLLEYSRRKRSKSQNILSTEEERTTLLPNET
inactive: [1] 0.072 | [2] -0.094 | [3] -0.068 | [4] 0.083 | [5] 0.022 | [6] 0.058 | [7] 0.01 | [8] 0.087 | [9] -0.061 | [10] 0.067 | [11] 0.027 | [13] 0.06 | [14] -0.034 | [15] 0.047 | [16] 0.092 | [17] -0.097 | [18] -0.07 | [19] -0.002 | [20] -0.193
active: [12] -0.404

RNASEH2A (UniProt O75792)
inactive: [1] 0.029 | [2] -0.005 | [3] 0.034 | [4] -0.007 | [5] -0.016 | [6] 0.049 | [7] -0.013 | [8] 0.031 | [9] -0.029 | [10] 0.234 | [11] 0.106 | [12] -0.134 | [13] -0.045 | [14] -0.032 | [15] 0.011 | [16] 0.156 | [17] -0.028 | [18] 0.029 | [19] -0.023 | [20] -0.001

SFXN5 (UniProt Q8TD22)
UniProt Q8TD22, sequence (Q8TD22 whole entry, looked up): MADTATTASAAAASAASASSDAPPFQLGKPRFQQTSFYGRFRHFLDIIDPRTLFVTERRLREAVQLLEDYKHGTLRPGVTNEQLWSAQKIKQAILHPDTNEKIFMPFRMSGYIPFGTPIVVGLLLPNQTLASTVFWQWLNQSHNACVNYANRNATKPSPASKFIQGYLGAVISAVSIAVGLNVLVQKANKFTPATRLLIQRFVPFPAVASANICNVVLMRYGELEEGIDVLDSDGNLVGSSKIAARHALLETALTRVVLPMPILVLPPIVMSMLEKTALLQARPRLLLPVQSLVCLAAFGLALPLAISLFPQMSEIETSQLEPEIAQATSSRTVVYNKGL
inactive: [1] -0.104 | [2] -0.007 | [3] 0.025 | [4] -0.172 | [5] 0.027 | [6] -0.019 | [7] -0.013 | [8] 0.035 | [9] 0.017 | [10] 0.061 | [11] 0.144 | [12] 0.021 | [13] 0.073 | [14] -0.137 | [15] -0.07 | [16] -0.026 | [17] -0.015 | [18] 0.076 | [19] -0.055 | [20] 0.049
